Where “and” joins values, the source holds several entries; their conditions need not be identical. Equal values may be shown once. Among all 5,500 compounds or so, about 2,000 (36%) were called active. Inconclusive results (about 18%) are left out. Cut-off read from the data, not from the text of the source: active = normalized growth mostly below about 0.91 (no sharp cut-off); inconclusive = no clear call, values can overlap the other calls; inactive = mostly above about 0.92. This is one part of the list.
Assay: chemical genetic growth profiling, strain panel (AID 1159580);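 note: tested at 20 µM; growth read once vehicle control cultures reached saturation at 30 °C; 1 = growth at the plate median or of vehicle wells; lower values mean less growth of the strain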
Conditions: S. cerevisiae deletion strains, growth OD

Measured: normalized growth

NC(=O)c1ccccc1O
inactive: locus YAL021C, strain ccr4, active compounds read low 0.988 | locus YAL026C, strain drs2, active compounds read low 0.996 | locus YAL030W, strain snc1, active compounds read low 0.966 | locus YBL061C, strain skt5, active compounds read low 0.97 | locus YBR009C, strain hhf1, active compounds read low 1.04 | locus YBR021W, strain FUR4, active compounds read low 1.04 | locus YBR023C, strain chs3, active compounds read low 0.987 | locus YBR171W, strain sec66, active compounds read low 0.959 | locus YBR229C, strain ROT2, active compounds read low 0.999 | locus YBR231C, strain swc5, active compounds read low 0.988 | locus YBR279W, strain paf1, active compounds read low 0.997 | locus YCL011C, strain gbp2, active compounds read low 0.956 | locus YCL016C, strain dcc1, active compounds read low 1.01 | locus YCL029C, strain bik1, active compounds read low 1.02 | locus YCL061C, strain MRC1, active compounds read low 0.963 | locus YCL069W, strain vba3, active compounds read low 0.974 | locus YCR088W, strain abp1, active compounds read low 0.974 | locus YDL005C, strain med2, active compounds read low 0.972 | locus YDL035C, strain GPR1, active compounds read low 1.01 | locus YDL040C, strain nat1, active compounds read low 0.984 | locus YDL074C, strain BRE1, active compounds read low 0.997 | locus YDL101C, strain DUN1, active compounds read low 1.01 | locus YDL134C, strain PPH21, active compounds read low 1 | locus YDL185W, strain tfp1, active compounds read low 1.01 | locus YDL192W, strain arf1, active compounds read low 1.01 | locus YDR001C, strain nth1, active compounds read low 0.967 | locus YDR069C, strain doa4, active compounds read low 0.952 | locus YDR101C, strain arx1, active compounds read low 1 | locus YDR137W, strain rgp1, active compounds read low 0.964 | locus YDR159W, strain sac3, active compounds read low 0.985 | locus YDR162C, strain NBP2, active compounds read low 1.01 | locus YDR195W, strain ref2 0.927 | locus YDR297W, strain sur2, active compounds read low 0.981 | locus YDR318W, strain mcm21, active compounds read low 1.01 | locus YDR334W, strain swr1, active compounds read low 0.935 | locus YDR335W, strain msn5, active compounds read low 0.947 | locus YDR388W, active compounds read low 1.01 | locus YDR392W, strain spt3, active compounds read low 1.05 | locus YDR502C, strain sam2, active compounds read low 0.997 | locus YEL003W, strain gim4, active compounds read low 0.981 | locus YEL037C, strain rad23, active compounds read low 0.976 | locus YEL061C, strain CIN8 (second series), active compounds read low 0.98 | locus YEL061C, strain CIN8, active compounds read low 1 | locus YER015W, strain faa2, active compounds read low 1.01 | locus YER016W, strain bim1, active compounds read low 1.01 | locus YER110C, active compounds read low 1.01 | locus YER111C, strain swi4, active compounds read low 0.97 | locus YER155C, strain BEM2 (second series), active compounds read low 0.929 | locus YER155C, strain BEM2, active compounds read low 1.01 | locus YER167W, strain BCK2, active compounds read low 1.01 | locus YFR010W, strain ubp6, active compounds read low 0.96 | locus YGL078C, strain dbp3, active compounds read low 1 | locus YGL086W, strain mad1, active compounds read low 0.998 | locus YGL167C, strain pmr1, active compounds read low 0.961 | locus YGL173C, strain kem1, active compounds read low 0.968 | locus YGL227W, strain vid30, active compounds read low 0.975 | locus YGL240W, strain doc1, active compounds read low 0.981 | locus YGL248W, strain PDE1, active compounds read low 1 | locus YGL253W, strain hxk2, active compounds read low 0.997 | locus YGR135W, strain pre9, active compounds read low 1.02 | locus YGR229C, strain SMI1, active compounds read low 1.01 | locus YGR252W, strain gcn5, active compounds read low 1.03 | locus YHR013C, strain ard1, active compounds read low 0.988 | locus YHR027C, strain rpn1, active compounds read low 0.991 | locus YHR030C, strain SLT2, active compounds read low 1 and 1.07 | locus YHR079C, strain IRE1 (second series), active compounds read low 1.02 | locus YHR079C, strain IRE1, active compounds read low 1.06 | locus YHR094C, strain hxt1, active compounds read low 1 | locus YHR129C, strain ARP1, active compounds read low 1.01 | locus YHR142W, strain chs7, active compounds read low 0.946 | locus YHR200W, strain rpn10, active compounds read low 1 | locus YIL066C, strain RNR3, active compounds read low 0.993 | locus YIL073C, strain SPO22, active compounds read low 1.05 | locus YIL125W, strain kgd1, active compounds read low 1 | locus YIR030C, strain dcg1, active compounds read low 1.01 | locus YJL092W, strain hpr5, active compounds read low 0.96 | locus YJL095W, strain BCK1 (second series), active compounds read low 0.973 | locus YJL095W, strain BCK1, active compounds read low 1 and 1.05 | locus YJL115W, strain asf1, active compounds read low 0.985 | locus YJL129C, strain trk1, active compounds read low 0.992 | locus YJL134W, strain LCB3, active compounds read low 1 | locus YJL154C, strain vps35, active compounds read low 0.965 | locus YJL164C, strain tpk1, active compounds read low 1 | locus YJL166W, strain qcr8, active compounds read low 0.924 | locus YJL168C, strain set2, active compounds read low 1.01 | locus YJL187C, strain SWE1 (second series), active compounds read low 1.01 | locus YJL187C, strain SWE1, active compounds read low 0.989 | locus YJR043C, strain POL32, active compounds read low 0.985
